Compound activity from PubChem.
CYP2C9 inh = blocks human cytochrome P450 2C9; P11712; AID 777; CYP2C9 Supersomes, luciferin-H conversion, luminescence; inhibition, % at 5 µM; 20% of 96,000 active;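 active means blocking of liver enzyme CYP2C9 beyond about 50% at 5 µM, limit read from the data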
Target sequence (P11712 whole entry, looked up): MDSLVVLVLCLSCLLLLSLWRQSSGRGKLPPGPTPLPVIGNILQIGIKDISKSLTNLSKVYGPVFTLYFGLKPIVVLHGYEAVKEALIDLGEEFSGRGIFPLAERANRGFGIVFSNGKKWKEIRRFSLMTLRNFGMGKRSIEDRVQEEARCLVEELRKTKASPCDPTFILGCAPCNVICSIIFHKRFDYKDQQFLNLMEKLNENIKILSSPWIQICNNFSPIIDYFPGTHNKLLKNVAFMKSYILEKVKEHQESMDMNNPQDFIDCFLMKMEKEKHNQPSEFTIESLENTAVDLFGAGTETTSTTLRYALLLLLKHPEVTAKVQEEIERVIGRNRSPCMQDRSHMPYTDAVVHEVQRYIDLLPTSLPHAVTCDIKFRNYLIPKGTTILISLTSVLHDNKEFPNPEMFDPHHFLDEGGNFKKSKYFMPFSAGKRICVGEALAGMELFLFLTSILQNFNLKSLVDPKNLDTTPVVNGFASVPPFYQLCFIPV
CD11b adhes enh = CD11b/CD18-fibrinogen binding enhancement. K562 CD11b/CD18 adhesion to fibrinogen, ATPlite luminescence. activation, % at 10 µM. 0.07% of 93,000 active;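 active means 10 µM primary screen giving 50% or more activity, confirmed by 40% or more on retest at that dose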
Mac1 fbg inh = inhibitors of human CD11b/CD18 binding to fibrinogen; P05107+P11215; K562 CD11b/CD18 adhesion to fibrinogen, ATPlite luminescence; Mn2+ added to activate the integrin; 0.54% of 93,000 active; inhibition, % at 10 µM;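 active means primary inhibition of 50% or more at 10 µM, then 40% or more on retest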
CYP2C9 act = activators of human CYP2C9 | 1.4% of 96,000 active | activation factor at 5 µM | recombinant CYP2C9, luciferin-H conversion, luminescence; active compounds read high; factor 1 = untreated enzyme, 0 = blocked;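 active means activation factor of 2 or more for CYP2C9 at a 5 µM dose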;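 further: 0 = sulfaphenazole-blocked wells and 1 = vehicle-only wells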
CYP2C19 inh = blocks human cytochrome P450 2C19. P33261. CYP2C19 Supersomes, luciferin-H EGE luminescence, 30 min. inhibition, % at 5 µM. 21% of 96,000 active;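 active means CYP2C19 inhibition above a set limit at 5 µM in the primary screen, cut at about 50% in these data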;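 further: plate controls were negative control wells for no effect and 2.5 mM tranylcypromine positive control for full effect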
CYP2C19 activ = activators of human cytochrome P450 2C19. 96,000 tested, under 10 active. recombinant CYP2C19, luciferin-H EGE luminescence; active compounds read high; 0 = fully inhibited enzyme, 1 = untreated enzyme. AID 1025. P33261. activation factor at 5 µM;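 active means activation factor of at least 2 at 5 µM in the primary screen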;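 further: 0 = wells with 2.5 mM tranylcypromine and 1 = vehicle-only wells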
Starred values were filed as active, the others as inactive; · = not tested or not shown. A selection: hits, their analogues and other compounds. The true share with any hit is near 28%.

SMILES | CYP2C9 inh | CD11b adhes enh | Mac1 fbg inh | CYP2C9 act | CYP2C19 inh | CYP2C19 activ
COc1ccccc1/C=C/C(=O)NCC(=O)N/N=C/c1cc(Br)ccc1OC | 53.4* | -2.6 | 2.1 | 0.5 | 5.7 | 0.9
COc1ccccc1-n1c(C)nc(=O)c(-c2ccccc2)c1C | 6.7 | 0.8 | 0.7 | 0.9 | 77.6* | 0.2
CC1(C)CC(=O)C=C(NCCc2ccc(S(N)(=O)=O)cc2)C1 | -9.1 | -1.5 | -5.2 | 1.1 | 0.9 | 1
CCOc1ccccc1NC(=S)NCc1ccco1 | -31.4 | 1.8 | -30.4 | 1.3 | 87.2* | 0.1
O=C(COC(=O)[C@H](Cc1ccccc1)N1C(=O)c2ccccc2C1=O)Nc1ccc2c(c1)OCO2 | 98.6* | -3.7 | -13.1 | 0 | 81.1* | 0.2
CC(=O)Nc1ccc(C2NC(=O)c3ccccc3O2)cc1 (stereo unspecified) | 44.7 | -4.2 | 5.5 | 0.6 | 16.4 | 0.8
CCOC(=O)N1CCC(Nc2nc3ccccc3nc2NS(=O)(=O)c2ccc(Cl)cc2)CC1 | 95.0* | 0.0 | 91.5* | 0.1 | 18.6 | 0.8
Cc1ccc(N=c2oc3cc(O)ccc3cc2C(N)=O)cc1 | 65.9* | -2.0 | -9.3 | 0.3 | 12.6 | 0.9
CCOc1cc(S(=O)(=O)N2CCN(CC)CC2)ccc1Cl | -134.2 | -2.6 | 7.6 | 2.3* | 64.9* | 0.4
Cc1ccc(NC(=O)CN(C)Cc2nc3ccccc3c(=O)[nH]2)c(Br)c1 | 68.0* | -1.0 | 2.8 | 0.3 | 27.7 | 0.7
CCNC(=S)NNC(=O)Nc1ccccc1 | -11.7 | 2.6 | 5.1 | 1.1 | 17.7 | 0.8
O=C(CSc1ncn(-c2ccccc2)n1)Nc1nc2c(s1)CCCC2 | 64.0* | 12.9 | 1.0 | 0.4 | 44.2 | 0.6
CC1CC(C)CN(C(=O)c2cc3c(s2)CCC3)C1 (stereo unspecified) | 11.4 | -1.0 | -26.4 | 0.9 | 6.2 | 0.9
O=C(NC(=S)N1CCOCC1)c1ccc([N+](=O)[O-])cc1 | · | -1.8 | 8.0 | · | · | ·
COc1cccc(OC)c1NC(=O)Cc1nn(C)c(=O)c2ccccc12 | 16.8 | -3.6 | -6.9 | 0.8 | 33.9 | 0.7
C=CCn1c(SCC(=O)N2CCN(c3ccccc3)CC2)nnc1-c1ccco1 | 6.2 | -4.4 | 4.7 | 0.9 | 4.3 | 1
O=C(NC(=S)NCc1ccccc1)c1ccccc1F | 26.4 | -2.2 | -0.7 | 0.7 | 29.3 | 0.7
CCc1ccc(NC(=S)NC2CC3CCCC(C2)N3Cc2cccs2)cc1 (stereo unspecified) | 30.5 | -4.3 | 1.6 | 0.7 | 30.2 | 0.7
CN1C(=O)C(C(=O)NC(C)(C)C)C2c3ccccc3OC13CCCCC23 (stereo unspecified) | 60.5* | -3.9 | 9.6 | 0.4 | 57.9* | 0.4
CC(C)OC(=O)CC12CN(C)CC(CC(=O)OC(C)C)(CN(C)C1)C2=O | -10.2 | · | · | 1.1 | -16.1 | 1.2
O=C(C1CCN(S(=O)(=O)N2CCC3(CC2)OCCO3)CC1)N1CCC(Cc2ccccc2)CC1 | 76.0* | · | · | 0.2 | 57.9* | 0.4
COc1ccc2[nH]c(=O)c(CN(Cc3ccco3)Cc3nnnn3Cc3ccccc3)cc2c1 | -4.1 | -5.4 | 2.4 | 1 | 12.4 | 0.9
COc1ccc(-c2noc(CSc3nnc(Cc4ccccc4)n3-c3cccc(C)c3)n2)cc1OC | 54.6* | -1.7 | -0.5 | 0.5 | 97.9* | 0
COc1ccc(NC(=O)C(Sc2nnc(-c3ccncc3)n2-c2ccccc2C)c2ccccc2)cc1Cl (stereo unspecified) | · | 65.1 | -10.1 | · | · | ·
COc1ccc(S(=O)(=O)N2CCCC(C(=O)NCCC3=CCCCC3)C2)cc1 (stereo unspecified) | -46.4 | 0.6 | -0.6 | 1.5 | -8.8 | 1.1
SMILES | CYP2C9 inh | CD11b adhes enh | Mac1 fbg inh | CYP2C9 act | CYP2C19 inh | CYP2C19 activ
C=CCOc1ccccc1CNCc1cccnc1 | 33.9 | 1.1 | -15.7 | 0.7 | 47.7 | 0.5
CCOC(=O)N1CCN(C(=O)CN(C)S(=O)(=O)c2ccc(OC)c(OC)c2)CC1 | -44.0 | -2.8 | 1.1 | 1.4 | -4.8 | 1
O=C(NNC(=O)c1cc(OCC(F)(F)F)ccc1OCC(F)(F)F)c1cccc(C(F)(F)F)c1 | 39.5 | 13.6 | 5.0 | 0.6 | 23.9 | 0.8
CCOc1ccc(N2C(=O)CSC23CCCCC3)cc1 | 31.7 | -5.6 | -3.2 | 0.7 | 83.8* | 0.2
CC(C)(C)CC(=O)NC(=S)N1CCCCCC1 | -0.1 | -0.1 | -14.2 | 1 | 14.0 | 0.9
CCOc1cc(N2CCOCC2)c(OCC)cc1NC(=O)CSc1cccc[n+]1[O-] | 33.3 | · | · | 0.7 | 2.5 | 1
CCCCc1noc2c1/C(=N\O)CC(c1ccccc1)C2 (stereo unspecified) | 77.1* | -0.3 | -35.6 | 0.2 | 47.9 | 0.5
COc1ccc(-c2oc3ncn(CCN4CCOCC4)c(=N)c3c2-c2ccc(OC)cc2)cc1 | 13.3 | 0.9 | -0.3 | 0.9 | 62.8* | 0.4
CCCOc1cccc(C(=O)Nc2cc(NC(=O)c3ccco3)ccc2OC)c1 | 41.8 | 3.9 | 1.2 | 0.6 | 71.0* | 0.3
CCOC(=O)c1oc2nc(CC(C)C)c3c(c2c1N)CCC3 | -9.1 | · | · | 1.1 | 23.0 | 0.8
O=[N+]([O-])c1cccc(CN(CCO)Cc2ccccc2)c1 | 36.1 | -1.4 | 0.9 | 0.6 | 40.7 | 0.6
Cn1c(CSc2nc3ccccc3n2C)nc2ccccc21 | 13.2 | 2.1 | -12.7 | 0.9 | 83.9* | 0.2
Cc1ccc(NC(=O)CSC2=Nc3ccccc3C3CC=NN23)c(C)c1 (stereo unspecified) | 37.4 | -2.1 | 16.1 | 0.6 | 92.9* | 0.1
CCN(CCCNC(=O)C1CCC(=O)N1C(C)C)c1cccc(C)c1 (stereo unspecified) | 10.6 | -3.3 | -43.1 | 0.9 | 23.0 | 0.8
CN(C)S(=O)(=O)c1c(Cl)cccc1Cl | -30.6 | -1.2 | -22.4 | 1.3 | 8.2 | 0.9
O=C1CC(c2ccco2)CC(O)=C1C=Nc1ccc(Br)cc1 (stereo unspecified) | 40.2 | 0.6 | -11.8 | 0.6 | 21.6 | 0.8
CC1(C)Cc2c(C#N)c(OCC(=O)c3ccc(Cl)cc3)nc(-c3ccco3)c2CO1 | 18.1 | 50.7 | -33.3 | 0.8 | 59.4* | 0.4
CCCc1ccc(S(=O)(=O)NCCc2ccncc2)cc1 | 97.6* | -4.2 | 26.8 | 0 | 99.4* | 0
Cc1ccc(C(C)C)cc1S(=O)(=O)NCc1cccnc1 | 61.6* | -4.3 | -12.4 | 0.4 | 78.1* | 0.2
C=CCN1C(=O)CN=C1Nc1cc(C)ccc1C | 8.7 | -2.2 | -3.5 | 0.9 | 14.8 | 0.9
COc1cc(C(=O)OCC(=O)NCc2ccco2)cc(OC)c1OC | 4.3 | -2.7 | -3.1 | 1 | 40.2 | 0.6
CCOc1ccc(N2CC(C(=O)Nc3cccc(C)c3C)CC2=O)cc1 (stereo unspecified) | 34.0 | -2.4 | -0.1 | 0.7 | 7.7 | 0.9
Cn1c(SCC(=O)Nc2ccccc2-c2ccccc2)nnc1-c1ccco1 | 45.1 | -0.9 | -13.2 | 0.5 | 59.6* | 0.4
COc1ccc(NS(=O)(=O)c2ccc(N3C(=O)CCC3=O)cc2)cc1 | 70.3* | -1.0 | 9.0 | 0.3 | 85.5* | 0.1
COCCSc1nnc(NC(=O)CSCc2ccccc2)s1 | 59.0* | 0.1 | -11.6 | 0.4 | 28.2 | 0.7
